Each structure is given as a SMILES string.

NADPH oxidase 5 (Homo sapiens), sequence (Q96PH1 whole entry, looked up): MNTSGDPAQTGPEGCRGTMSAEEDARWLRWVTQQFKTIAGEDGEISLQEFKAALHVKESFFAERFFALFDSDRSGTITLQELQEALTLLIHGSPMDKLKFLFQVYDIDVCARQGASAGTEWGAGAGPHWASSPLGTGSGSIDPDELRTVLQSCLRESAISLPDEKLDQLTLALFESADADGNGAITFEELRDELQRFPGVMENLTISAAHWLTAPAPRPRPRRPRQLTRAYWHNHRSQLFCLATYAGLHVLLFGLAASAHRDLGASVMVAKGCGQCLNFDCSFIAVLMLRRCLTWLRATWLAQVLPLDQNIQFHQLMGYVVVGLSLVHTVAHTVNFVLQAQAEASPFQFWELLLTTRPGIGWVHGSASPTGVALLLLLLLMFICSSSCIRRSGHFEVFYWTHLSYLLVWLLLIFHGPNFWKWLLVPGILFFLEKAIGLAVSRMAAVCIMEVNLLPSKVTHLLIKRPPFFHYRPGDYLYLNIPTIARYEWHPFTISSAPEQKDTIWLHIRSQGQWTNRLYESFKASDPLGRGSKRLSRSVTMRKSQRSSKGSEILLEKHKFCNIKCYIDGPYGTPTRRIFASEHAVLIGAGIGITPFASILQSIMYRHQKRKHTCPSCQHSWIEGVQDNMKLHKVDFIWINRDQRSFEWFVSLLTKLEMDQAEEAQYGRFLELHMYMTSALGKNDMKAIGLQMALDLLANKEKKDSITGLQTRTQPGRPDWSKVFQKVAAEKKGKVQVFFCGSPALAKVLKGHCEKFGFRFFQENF

The experiment has as its target NADPH oxidase 5 (Homo sapiens) (UniProt Q96PH1). Briefly: NOX5-dependent H2O2 signal modulators, primary screen, NOX inhibitor project, cell-based, HEK293-NOX5, Amplex Red fluorescence (AID 1161). Conditions: HEK293-NOX5, ionomycin, 45 min, higher = more signal.
Regarding `O=C1C2C=CC(C(O)Cc3ccccc3)N(n3cnnc3)C2C(=O)N1Cc1ccccc1` (stereo not given), the z-score is -1.36.

Take `CCCC[C@@H]1C[C@H]1[C@@H](NC(=O)c1ccco1)c1ccc(-c2ccccc2)cc1`: the z-score was -2.

For `C[C@@]1([C@@H](NC(=O)c2ccc(-c3ccccc3)cc2)c2ccc(Cl)cc2)C[C@H]1C1CCCCC1`, the z-score is 0.644.

With `COC(=O)c1c(CC[C@@H](CO)NC(=O)NCCn2cc(C3(O)CCCC3)nn2)oc(C(C)=O)c1C(=O)OC`, the z-score is -0.666.

Regarding `CC1(C)C2C=C(C(O)C3C=CC4C(=O)NC(=O)C4N3Nc3ccc(Cl)cc3Cl)C[C@@H]1C2` (stereo not given in full), the z-score is -3.46.

Turning to `NC(=O)NCC#Cc1ccc2c(c1)[C@]1(C(=O)N2)[C@H](C(=O)Nc2nc3ccccc3s2)[C@H]2C(=O)O[C@H](c3ccccc3)[C@H](c3ccccc3)N2[C@@H]1c1ccccc1OCCO`, the z-score is -3.4.

With `COC(=O)[C@@]1(Cc2ccc(F)cc2)[C@H]2c3cc(C(=O)N(C)C)n(Cc4cc(F)c(F)c(F)c4)c3C[C@H]2CN1C(=O)c1ccccc1`, the z-score was determined as 1.26.

Regarding `[N-]=[N+]=NCc1ccccc1[C@@H]1OC(c2ccc(OCCCO)cc2)=N[C@]1(Cc1ccccc1)C(=O)NCC(O)CO` (stereo not given in full), the z-score was -0.0855.

Take `COc1cc2c(cc1OC)CN(C(=O)[C@@H]1[C@H]3C(=O)O[C@H](c4ccccc4)[C@H](c4ccccc4)N3[C@H](c3ccc(O)cc3)[C@@]13C(=O)Nc1ccccc13)CC2`: the z-score is -0.19.

For the molecule `[N-]=[N+]=Nc1ccccc1[C@H]1OC(c2ccc(OCCCO)cc2)=N[C@@]1(CCS(=O)(=O)c1ccccc1)C(=O)NCC(O)CO` (stereo not given in full), the z-score was -1.07.

Turning to `O=C1NC(=O)C2C1C=CC(C(O)c1cccs1)N2Nc1ccc(Cl)cc1Cl` (stereo not given), the z-score is -1.57.

Consider `C=CCNC(=O)[C@H]1[C@@H]2C(=O)O[C@@H](c3ccccc3)[C@@H](c3ccccc3)N2[C@@H](c2ccccc2OCCO)[C@]12C(=O)Nc1ccc(C#CCCO)cc12`, for which the z-score was determined as 1.93.

With `CC(C)C(CO)N1C(=O)[C@@H]2C3C(=O)OCCC/C=C\[C@H]3OC23C=CCN(CCN2CCOCC2)C(=O)[C@@H]13` (stereo not given in full), the z-score amounted to 1.4.

As for `CC(=O)n1cc(C(O)C2C=CC3C(=O)N(c4ccccc4)C(=O)C3N2Nc2ccc([N+](=O)[O-])cc2)c2ccccc21` (stereo not given), the z-score was -1.91.

`CCOC(=O)C[C@H]1[C@H](OC(=O)c2ccc(C(=O)c3ccccc3)cc2)[C@@H](NC(=O)c2ccc3ccccc3n2)c2cc(OCCCO)ccc2N1C(=O)c1ccccc1` registered a z-score of 1.2.

Consider `COc1ccc(C#Cc2ccc3c(c2)[C@]2(C(=O)N3)[C@H](C(=O)NC[C@H](O)c3ccccc3)[C@H]3C(=O)O[C@H](c4ccccc4)[C@H](c4ccccc4)N3[C@@H]2c2ccc(O)cc2)cc1`, for which the z-score is -0.339.

Regarding `N#Cc1ccc(NN2C(C(O)C(c3ccccc3)c3ccccc3)C=CC3C(=O)N(c4ccccc4)C(=O)C32)cc1` (stereo not given), the z-score was -2.49.

On to `Cc1ccccc1C(O)C1C=CC2C(=O)N(c3ccccc3)C(=O)C2N1Nc1ccc(C(C)C)cc1` (stereo not given), for which the z-score was -4.42.

Regarding `CO[C@H]1O[C@H](CO)[C@@H](OC(=O)Nc2cccc(F)c2)[C@H](OC(=O)Nc2ccccc2)[C@@H]1OC(=O)Nc1ccccc1`, the z-score is -1.08.

With `C=CCOC(=O)[C@H]1[C@@H]2C(=O)O[C@@H](c3ccccc3)[C@@H](c3ccccc3)N2[C@@H](c2ccc(OCCOC(=O)[C@H]3C[C@H]4C(=O)N[C@@H](CCCCNC(C)=O)C(=O)N4[C@H]3c3ccc(O)cc3)cc2)[C@]12C(=O)Nc1ccc(I)cc12`, the z-score came to 0.935.

In turn, `Cc1nc2cc(Br)ccc2c(=O)o1` displayed a z-score of 0.256.

The molecule `CCCC[C@H]1OB(O)C[C@H]2C1=C(COC)Cn1c(=O)n(-c3ccccc3)c(=O)n12` displayed a z-score of 0.476.

`COc1ccc([Si](C)(C)[C@@H]2[C@@H](CCO)O[C@]3(C(=O)N(Cc4ccc(N(C=O)c5ccccc5)cc4)c4ccccc43)[C@H]2C)cc1` gave a z-score of 2.89.

For the molecule `CC(C)[Si](C#Cc1ccc(Oc2ccccc2)cc1)(O[Si](C#Cc1ccc(Oc2ccccc2)cc1)(C(C)C)C(C)C)C(C)C`, the z-score was -1.34.

In the case of `CN1C=C(C(=O)OCCS(C)(=O)=O)C(C(=O)OCCS(C)(=O)=O)=CC(c2ccc(CO)cc2)=CC1C1CC1` (stereo not given), the z-score is -2.52.

`COc1ccc(CCNC(=O)[C@@]2(Sc3ccc(C)cc3)CC(=O)N(C(C)C)[C@@H]2c2ccc(CO)cc2I)cc1` returned a z-score of 1.22.

`CC1(C)[C@@H]2CC(C(O)C3C=CC4C(=O)N(c5ccccc5)C(=O)C4N3Nc3ccc([N+](=O)[O-])cc3)=C[C@H]1C2` (stereo not given in full): the z-score is -2.02.

In turn, `NC(=O)NCC#Cc1ccc2c(c1)[C@]1(C(=O)N2)[C@H](c2ccccc2OCCO)N2[C@H](c3ccccc3)[C@H](c3ccccc3)OC(=O)[C@H]2[C@@H]1C(=O)Nc1nc2ccccc2s1` had a z-score of 0.883.

`COC(=O)C(CC#Cc1ccc2c(c1)[C@]1(C(=O)N2)[C@H](C(=O)Nc2nc3ccccc3s2)[C@H]2C(=O)O[C@H](c3ccccc3)[C@H](c3ccccc3)N2[C@@H]1c1ccc(O)cc1)C(=O)OC`: the z-score was -0.0824.

Consider `C=CCC(OC(C)=O)[C@@H]1[C@@H](N(Cc2ccc(-c3cccc(C(F)(F)F)c3)o2)C(=O)c2ccc(C)cc2)c2cc(OCCCO)ccc2N1C(=O)Cc1ccc2ccccc2c1` (stereo not given in full), for which the z-score came to 1.51.

In the case of `O=C1O[C@H](c2ccccc2)[C@H](c2ccccc2)N2[C@H]1[C@@H](C(=O)N1CCCCCCC1)[C@]1(C(=O)Nc3ccc(C#CC4=CCCCC4)cc31)[C@H]2c1ccc(OCCO)cc1`, the z-score was -2.05.

The molecule `CCCCCN1CC=CC23O[C@@H]4C=CCCOC(=O)C4[C@H]2C(=O)N(CCCCCO)[C@@H]3C1=O` (stereo not given in full) gave a z-score of 1.32.

On to `COCCCNC(=O)[C@]1(CCC(=O)OC(C)(C)C)N=C(c2ccc(OCCCO)cc2)O[C@@H]1c1ccccc1CN=[N+]=[N-]`, for which the z-score was -0.307.

With `O=C1c2ccccc2[C@](Cc2ccccc2I)(C(=O)NCCN2CCOCC2)[C@H](c2ccc(CO)cc2)N1C1CCCCC1`, the z-score worked out at 0.958.

Molecule `COc1ccc([Si](C)(C)[C@H]2[C@H](CCO)O[C@@]3(C(=O)N(Cc4ccc(N(C=O)c5ccccc5)cc4)c4ccccc43)[C@@H]2C)cc1` displayed a z-score of 2.37.

Values taken from PubChem BioAssay.
